In PubChem BioAssay AID1259399 (Fisher Drug Discovery Resource Center, 2018) one finds inhibition data, which are given here for 55 molecules.

SMILES strings stand for the structures. In all, about 160,000 compounds went through this assay and about 240 (0.15%) were called active. Many of the other results were omitted from the sample, so actives are more common in it than they were. A number with no mark means an inactive call. Rule as the data show it: active = inhibition above about 40%; inactive = the rest.

This assay deals with Cyclic GMP-AMP synthase (Mus musculus) (UniProt Q8C6L5). Nature of the assay: inhibition of Mus musculus cGAS, primary biochemical chemiluminescence screen (AID 1259399).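 Also: 0% = negative control wells and 100% = reference inhibitor with no enzyme activity.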 To be noted: recombinant cGAS, Kinase-Glo ATP depletion luminescence; at 12.5 µM; hits give high values. A general note: In Kinase-Glo more light means more ATP remaining.
Cyclic GMP-AMP synthase (Mus musculus), sequence (Q8C6L5 whole entry, looked up): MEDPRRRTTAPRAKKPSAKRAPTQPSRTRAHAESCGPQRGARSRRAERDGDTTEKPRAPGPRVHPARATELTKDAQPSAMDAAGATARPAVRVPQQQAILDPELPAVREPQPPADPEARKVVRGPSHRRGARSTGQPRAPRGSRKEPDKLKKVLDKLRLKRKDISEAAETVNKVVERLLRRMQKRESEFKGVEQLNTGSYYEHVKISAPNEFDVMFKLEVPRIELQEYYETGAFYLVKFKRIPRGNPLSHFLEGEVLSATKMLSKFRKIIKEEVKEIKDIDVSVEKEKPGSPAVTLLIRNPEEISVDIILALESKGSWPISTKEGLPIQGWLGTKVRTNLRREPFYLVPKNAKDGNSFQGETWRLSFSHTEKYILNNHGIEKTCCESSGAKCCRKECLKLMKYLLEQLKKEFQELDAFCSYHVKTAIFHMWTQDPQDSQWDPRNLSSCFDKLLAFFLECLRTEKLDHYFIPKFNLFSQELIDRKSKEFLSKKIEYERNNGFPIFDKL
`COc1cc([N+](=O)[O-])ccc1NC(=O)C(C)Nc1ccc2nc(C)sc2c1` (stereo not given): the inhibition is -7.43%. The figure for `COc1ccccc1C(=O)N1CCN(CC(OCc2c(F)cccc2F)c2ccc(Cl)cc2)CC1` (stereo not given) is -2.63%. The figure for `COCCCN1COc2ccc3c(=O)c(Oc4ccc(OC)cc4)coc3c2C1` is -1.41%; for `COc1ccccc1NC(=O)c1ccc(-n2nc(-c3ccc(Cl)cc3)cc2N)cc1` it is -3.87%.

Regarding `O=C(c1ccccc1Br)N1CCc2nc(-c3ccccc3)nc(N3CCCCC3)c2C1`, the inhibition was -6.08%.

On to `COc1ccc(-n2c(SCC(=O)N3CCN(C(=O)C(c4ccccc4)c4ccccc4)C(C)C3)nnc2-c2cccc(OC)c2)cc1` (stereo not given), for which the inhibition was -6.69%. With `COCCCN(CC(=O)N1CCc2sccc2C1c1ccc(C)cc1)C(=O)c1ccc(C)c([N+](=O)[O-])c1` (stereo not given), the inhibition is -4.86%.

For `CCCS(=O)(=O)N1CCN(c2ccc(C)nn2)CC1`, the inhibition was -8.23%. The same measure for `COc1ccc(C)cc1S(=O)(=O)Nc1ccccc1C(=O)NCc1cccc(Cl)c1`: -4.63%.

As for `CC(C)(C)c1cc2nc(C(=O)NCCc3ccccn3)cc(-c3ccccc3F)n2n1`, the inhibition is -5%. The figure for `COc1ccc2[nH]c3c(c2c1)CCN(C(=O)COCc1ccccc1)C3COCc1ccccc1` (stereo not given) is -10.3%.

Regarding `COCCCn1c(CN2CCCC(C(=O)c3ccccc3)C2)cnc1S(C)(=O)=O` (stereo not given), the inhibition is -11%.

Take `Cc1ccccc1OCC(=O)N(CCn1cccn1)c1nc2ccccc2s1`: the inhibition is 3%. With `C=CCN(C(=O)CCl)c1nc(-c2ccc(Cl)c(Cl)c2)cs1`, the inhibition is 72.2% (active). In the case of `C[N+](C)(CCCCCC[N+](C)(C)CCCN1C(=O)c2cccc3cccc(c23)C1=O)CCCN1C(=O)c2cccc3cccc(c23)C1=O`, the inhibition was 75.6% (active).

As to `CC(=O)N(CCN(C)C)c1nc2cc3c(cc2s1)OCO3`, the inhibition was 1.62%.

In the case of `Oc1c(Cl)cc(Cl)c2ccc(N/N=C\c3cccc(Oc4ccccc4)c3)nc12`, the inhibition was -3.37%. The same measure for `O=c1c(O)c(Br)ccc2c(Br)c(O)c(O)c(O)c12`: 71.1% (active); for `CCCC(=O)Nc1ccc(NC(=O)c2cc(C(C)C)[nH]n2)cc1OC`: -8.07%; for `COc1ccc(C23CC4CC(CC(C(=O)NC5CC5)(C4)C2)C3)cc1`: -7.85%. Consider `COCC(=O)Nc1cccc(-n2nc(OCCc3ccc(OC)cc3)nc2-c2ccc(C(F)(F)F)cc2)c1`, for which the inhibition was -3.56%.

For the molecule `COC[C@H](C)NC(=O)Cc1sc(C)nc1C`, the inhibition was -2.6%.

On to `Cc1nnc(SCC(=O)Nc2cccc(Cl)c2)c2c1cnn2-c1ccc(F)cc1`, for which the inhibition was -13.2%. As for `O=C1OC(c2ccc(Cl)cc2)=NC1=Cc1ccc(N2CCOCC2)s1`, the inhibition is -5.28%. As for `CCn1nccc1NC(=O)C1(C)CCN1C(=O)c1sccc1C` (stereo not given), the inhibition was -3.99%. Take `COc1cccc(C(=O)N(Cc2cccc(OS(=O)(=O)c3ccc(F)cc3)c2)Cc2ccco2)c1`: the inhibition is -0.277%.

Take `Fc1ccc(CN2CCCn3cccc3C2c2ccoc2)cc1Cl` (stereo not given): the inhibition is 0.16%.

Consider `CCc1nc2c(OCC(N)=O)cccn2c1N(C)C(=O)c1ccc(OC)cc1`, for which the inhibition is -2.96%.

With `Cc1ccccc1-n1c(SCCCC(=O)N2CCN(C(=O)COCc3ccccc3)C(C)C2)nnc1-c1ccco1` (stereo not given), the inhibition is -5.31%. The figure for `NCCOCc1ccc(-c2ccc(F)c(CO)c2)cc1` is -21.2%. Regarding `CCn1cc(-c2cc(NCc3ccccn3)nc3[nH]ccc23)c(C)n1`, the inhibition is -9.58%. The same measure for `CC(C)(C)c1cc2nc(-c3ccccc3F)cc(C(=O)NC3CC3)n2n1`: -7.68%.

Consider `O=C(c1ccc(F)cc1F)N1CCC(c2nc(-c3ccc4c(c3)OCO4)no2)CC1`, for which the inhibition is -1.48%. In the case of `CCn1c(=O)c(C(=O)NCC2CCCO2)nn(-c2ccccc2F)c1=O` (stereo not given), the inhibition is -8.2%. The same measure for `Cc1ccccc1Cc1nc2c(c(=O)[nH]1)CN(C(=O)Cc1ccc(F)cc1)CC2`: -2.79%. The figure for `COc1ncccc1-c1cc2c(cn1)nc(NCc1cccc(C)c1)n2C` is -6.3%; for `O=C(NC(c1ccccc1)c1ccc(Cl)cc1)C1CC1(c1ccccc1)c1ccccc1` (stereo not given) it is -5.82%; for `Cc1[nH]c2c(c1C(=O)NCCOc1ccccc1F)C(=O)CCC2` it is -9.39%.

For the molecule `CCCC1(C2CCN(C(=O)[C@H]3C[C@@H]4C=C[C@H]3C4)CC2)NC(=O)N(CCc2cccs2)C1=O` (stereo not given in full), the inhibition is -8.91%. The same measure for `CCOC(=O)c1c(NC(=O)c2cccc3c2-c2ccccc2C3=O)c(-c2ccc(OC)c(OC)c2)cn1Cc1ccccc1`: -5.46%. The same measure for `O=C(Cc1ccccc1)N1CC(=O)N(Cc2ccco2)CC(O)C1` (stereo not given): -3.15%; for `COc1cc(/C=C2/C(=O)N(c3ccc(Cl)c(Cl)c3)N=C2C)ccc1O`: 27.3%; for `COc1cccc(Cc2c(C)nc(C)nc2N2CCN(S(=O)(=O)c3ccc(NC(C)=O)cc3)CC2)c1`: -9.89%. Consider `CC(C)OCCNC(=O)c1ccc(-c2cc(-c3ccccc3)n[nH]2)cc1`, for which the inhibition is -2.09%.

Consider `CCCN1CCN(S(=O)(=O)c2[nH]ncc2C(=O)OCC)CC1`, for which the inhibition is -10.5%. The same measure for `CCOCCCn1c(SCc2cc(F)ccc2C)nc2cc(S(=O)(=O)N3CCCC(C)C3)ccc21` (stereo not given): -6.92%. The figure for `Cc1ccc(N(CCCCN2C(=O)c3ccccc3C2=O)C(=O)/C=C/c2ccccc2Cl)cc1` is -4.6%. The figure for `Cc1ccc(C)c(N2CCN(C(=O)c3cccc(F)c3)C(C)C2=O)c1` (stereo not given) is -1.42%; for `Cn1c(=O)n(Cc2ccc(Cl)cc2)c(=O)c2c1nc1oc(C(C)(C)C)cn12` it is -8.53%; for `COCCN(CCOC)Cc1cc(=O)oc2cc(-c3ccccc3)c(O)cc12` it is 2.45%.

On to `C=CCN1C(=O)C2(CC(=O)N(CCc3cccc(OC)c3)C2=O)c2cc(OC)ccc21` (stereo not given), for which the inhibition was -2.01%. Consider `Cc1csc2nc(CSc3ncn[nH]3)cc(=O)n12`, for which the inhibition was -4.64%. As to `O=C(Nc1nnc(C23CC4CC(CC(C4)C2)C3)s1)C12CC3CC(CC(C3)C1)C2`, the inhibition is -5.12%. The same measure for `CC(C)(C)c1cc(=O)n2[nH]cc(-c3ccccc3Cl)c2n1`: -1.72%; for `Brc1ccc(N=c2oc3ccccc3cc2-c2nc3ccccc3[nH]2)cc1`: -0.816%.

By inhibition is commonly meant the change of the read-out against control, counted positive when it falls.
